Screening results from PubChem BioAssay.
In the library only some 2.9% were active in any assay of this set; here they are far more common.
PP1 inh: counter-screen for PP5 inhibitors: inhibitors of human PP1-alpha. P62136. purified PP1alpha, OMFP fluorescence. inhibition, % at 6.7 µM. actives 0.9% (n = 320,000). AID 2235;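 active = inhibition above the mean inhibition of all tested compounds plus 3 SD, computed separately for each screening campaign, cut at about 15% in these data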
Exocytosis inh: blocks lytic granule exocytosis; TALL-104 LAMP-1 surface exposure, flow cytometry; cells stimulated with thapsigargin and PMA; inhibition, % at 10 µM; actives 0.66% (n = 360,000);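 active = inhibition above about 55%, limit read from the data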
GRK2 aptamer HTS: human GRK2 inhibition via aptamer displacement | inhibition of aptamer binding, % at 10 µM | bead flow cytometry, FAM-aptamer displacement from GRK2 | P25098 | actives 0.59% (n = 330,000);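 active = inhibition of aptamer binding above 40%, roughly 3 SD of noise, on plates passing a quality check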;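 note: median bead fluorescence of bound FAM aptamer so fluorescent compounds give negative values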
NadD inh: blocks S. aureus nicotinate mononucleotide adenylyltransferase; inhibition, % at 20 µM; purified NadD enzyme, colorimetric absorbance read-out; actives 0.78% (n = 360,000); in the data active = inhibition above about 26%
Beta2AR agonist: human beta-2 adrenergic receptor agonism by FAP. P07550. Am2.2-beta2AR cells, FAP receptor internalization, flow cytometry. response, % (test concentration not listed). actives 0.43% (n = 340,000);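 active = response above a set limit, near 3 SD of response in nonfluorescent compounds, cut at about 42% in these data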
Target sequence (P07550 whole entry, looked up): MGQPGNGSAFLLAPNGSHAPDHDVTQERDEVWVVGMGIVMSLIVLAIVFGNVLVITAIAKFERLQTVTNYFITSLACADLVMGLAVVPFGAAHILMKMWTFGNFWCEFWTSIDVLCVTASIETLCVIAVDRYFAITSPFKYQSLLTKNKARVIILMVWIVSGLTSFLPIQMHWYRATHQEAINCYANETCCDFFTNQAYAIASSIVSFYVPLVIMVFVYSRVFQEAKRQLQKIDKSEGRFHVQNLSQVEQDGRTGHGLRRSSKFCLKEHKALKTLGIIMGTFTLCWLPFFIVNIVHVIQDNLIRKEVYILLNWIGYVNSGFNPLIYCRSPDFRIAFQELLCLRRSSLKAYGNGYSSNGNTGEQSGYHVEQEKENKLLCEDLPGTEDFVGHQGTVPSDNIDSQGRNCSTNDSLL
A number is an active result; i = inactive; nt = no result given; ! = not confirmed by another sample.

SMILES	PP1 inh	Exocytosis inh	GRK2 aptamer HTS	NadD inh	Beta2AR agonist
O=C1C(=C(I)I)c2ccccc2-c2ccccc21	nt	103.3	nt	i	75.7
Cc1ccc(C2CC(c3ccccc3)=NN2C(=S)Nc2ccccc2)o1 (configuration not stated)	i	97	i	i	i
COC(=O)CC(c1ccc(OC)c(OC)c1)c1ccc(OC)c(OC)c1	i	i	i	i	i
O=[N+]([O-])c1ccc(C=CC=Cc2ccccc2)cc1	nt	i	nt	i	nt
O=C(c1cc(-c2ccc(F)cc2)on1)N1CCCc2ccccc21	16	i	i	i	i
CC1CCc2nc(NC(=O)Cc3cccs3)sc2C1 (configuration not stated)	i	i	i	i	i
C[C@@H](NC(=O)c1[nH]cnc1C(=O)Nc1ccccc1)c1ccccc1	i	i	i	i	i
COC(=O)[C@@]12C[C@@H](CC(=O)NCc3cccc(C(F)(F)F)c3)C(=O)N(Cc3ccc4c(c3)OCO4)C1=CCC(C)(C)C2	nt	i	nt	nt	nt
O=C(O)CCN1C(=O)/C(=C/c2ccc(-c3nc4ccccc4s3)o2)SC1=S	i	98	i	i	i
Cc1ccc(NC(=O)CN2C(=O)S/C(=C\c3cc(C)n(C)c3C)C2=O)cc1	i	i	i	i	i
O=C(C[C@H]1C[C@H](C(=O)N2CCCCC2)[C@@]2(CCc3ccccc3)c3[nH]c4cc(-c5ccco5)ccc4c3CCN2C1=O)NCCN1CCOCC1	nt	i	i	i	42
Cc1cc(NC(=O)c2cc(-c3ccncc3)nc3c(C)cccc23)no1	i	i	i	i	i
O=C(Nc1cccc(Cl)c1)c1ccncc1	i	i	i	i	i
Cc1cc(N/N=C/c2c(O)ccc3ccccc23)nc(-c2ccccc2O)n1	i	96	i	i	i
COc1ccc(-n2nc3c(N4CCC(C(=O)NCc5ccccc5C)CC4)nnc(C)c3c2C)cc1	i	i	i	i	82
N=C1/C(=C\c2ccc(OC(=O)c3ccc(F)cc3)cc2)C(=O)N=C2SC(N3CCCC3)=NN12	i	i	i	51	i
O=C(CSc1nnc(-c2c[nH]c3ccccc23)o1)N(Cc1ccccc1)c1ccc(F)cc1	i	78	i	i	i
O=c1/c(=C/c2ccc(O)c([N+](=O)[O-])c2)sc2nc3ccccc3n12	nt	70.4	nt	i	i
CC(C)[C@H]1COCCS(=O)(=O)N1Cc1ccccc1-c1ccc(C(C)(C)C)cc1	nt	i	i	i	i
Cc1cc(N)c2cc(NC(=O)/C=C/c3ccccc3Cl)ccc2n1	i	i	i	i	73
O=C1C(Cc2ccccc2)Nc2ncnc(N3CCCCC3)c2N1Cc1ccc(Cl)cc1 (configuration not stated)	i	i	i	36	i
COc1cc(OC)cc(-n2nnnc2SCC(=O)N2CCCC2)c1	16	i	i	i	i
CCOC(=O)C1CCN(S(=O)(=O)CCNC(=O)c2ccc(F)cc2)CC1	i	i	i	i	i
CCOC(=O)c1cnn(-c2cc(Oc3ccccc3C)ncn2)c1N	i	i	i	i	i
Cc1cccc(OCC(=O)Nc2nonc2NC(=O)COc2cccc(C)c2)c1	i	i	i	i	i
SMILES	PP1 inh	Exocytosis inh	GRK2 aptamer HTS	NadD inh	Beta2AR agonist
COC(=O)C1=C(O)/C(=C\c2ccc(CNS(=O)(=O)c3ccccc3)o2)N=C1C	i	i	72	i	i
CC(=O)N1C(=O)N(C(C)=O)C2C1N(C)C(=O)N2C(C)=O (configuration not stated)	i	i	i	i	i
Cc1[nH]c(=O)[nH]c(=O)c1S(=O)(=O)N(CC(C)C)CC(C)C	i	i	i	i	i
CCn1c(SCC(=O)Nc2ccc(NC(=O)c3ccco3)c(OC)c2)nc2ccccc2c1=O	i	i	i	i	i
COC(=O)c1ccc2c(c1C(=O)OC)CN(S(=O)(=O)C(C)(C)C)[C@@H]2CCO	nt	i	nt	i	i
NS(=O)(=O)c1ccc(NC(=S)N2CCN(c3cccc(Cl)c3)CC2)cc1	i	i	i	i	i
COc1ccc(-c2nn(C)c(=O)c3ccccc23)cc1NC(=O)Cn1nc(C)c2ccccc2c1=O	i	i	i	i	48
O=C(Nc1ccc(N2CCCC2)cc1)C(Cl)c1ccccc1 (configuration not stated)	i	i	i	i	76
O=C(O)c1ccc(NS(=O)(=O)/C=C/c2ccccc2)cc1	i	i	55	i	i
O=C(c1c[nH]c(C(=O)C(Cl)(Cl)Cl)c1)c1c(F)cccc1F	i	i	i	i	46.4
CC[C@H](C)[C@H]1O[C@]2(CC[C@@H]1C)C[C@@H]1C[C@@H](CC=C(C)[C@@H](O[C@H]3C[C@H](OC)[C@@H](O[C@H]4C[C@H](OC)[C@@H](O)[C@H](C)O4)[C@H](C)O3)[C@@H](C)C=CC=C3CO[C@@H]4[C@H](O)C(C)=C[C@@H](C(=O)O1)[C@]34O)O2	i	i	i	i	i
O=c1[nH]c(=S)[nH]c2c1C(c1ccc(Cl)cc1)OC(C1CCCCC1)C2 (configuration not stated)	nt	i	nt	i	nt
COc1ccc(-c2cc(C(F)F)n3ncc(C(=O)n4ccnc4C)c3n2)cc1	i	i	i	i	48
COc1ccccc1OCC(=O)NCC1CCCN(Cc2cnn(C(C)C)c2)C1 (configuration not stated)	i	i	i	i	i
CC1(C)CC(=O)C2=C(C1)N(CC1CCCO1)C(=O)NC2(C(F)(F)F)C(F)(F)F (configuration not stated)	i	i	i	i	i
CCCCC1C(=O)N(c2ccccc2)N(c2ccc(O)cc2)C1=O (configuration not stated)	i	i	i	i	61
Oc1ccc(N=Nc2ccc3c(c2)OCO3)c2ccccc12	i	nt	78	nt	nt
O=c1cc(-c2ccccc2Cl)oc2c(NS(=O)(=O)c3cccc4nsnc34)ccc(O)c12	i	i	i	i	i
COc1ccc(CNc2ccc(Br)cc2)cc1	i	i	i	i	i
c1cncc(CNCc2ccco2)c1	nt	i	i	i	i
CC(=O)n1cc(N(C(=O)CCl)c2ccc([N+](=O)[O-])cc2)c2ccccc21	i	i	i	i	61
O=C1C(Cc2ccccc2)Nc2ncnc(N3CCc4ccccc4C3)c2N1Cc1ccccc1 (configuration not stated)	nt	i	i	40	i
CC(C)C(NC(=O)c1ccccc1)C(=O)OCC(=O)N1CCCCC1 (configuration not stated)	i	i	i	i	i
Cc1nn(-c2ccccc2)c(C)c1C(=O)OCC(=O)Nc1ccc2c(c1)OCO2	i	i	i	i	i
C/C(CC(=O)Nc1ccc(OCc2ccccc2)cc1)=N\NC(=O)C(=O)Nc1ccccc1C	16	i	i	i	i
SMILES	PP1 inh	Exocytosis inh	GRK2 aptamer HTS	NadD inh	Beta2AR agonist
CCCCNC(=O)c1cn(CC)c2ccc(S(=O)(=O)N3CCCCCC3)cc2c1=O	i	i	i	i	i
O=C(Nc1nc(-c2ccccc2)cs1)c1ccc(N2CCOCC2)c([N+](=O)[O-])c1	i	84	i	i	i
CNC(=O)c1cc2cccc(OC)c2oc1=O	i	i	i	i	i
O=C(Nc1ccc(N2CCOCC2)cc1)c1ccc(COc2ccccc2)cc1	16.2	i	i	i	i
CCCCn1c(N)c(N(CCOC)C(=O)c2cccc(-n3cnnn3)c2)c(=O)[nH]c1=O	i	i	i	i	i
COC(=O)c1cc2ccc(OC)c(OC)c2c(=O)s1	i	i	i	i	50.1
